Test results from ChEMBL document CHEMBL3433997, “St. Jude Leishmania screening dataset” (2016).

Molecular target: Solute carrier family 2, facilitated glucose transporter member 1 (Homo sapiens) (UniProt P11166)
Assay: ST_JUDE_LEISH: Cytotoxicity at 2uM final concentration against transgenic Leishmania Mexicana promastigotes LmGLUT1 that are glucose transport deficient and complemented with the human glucose transporter GLUT1. Activity is measured by DNA content using SYBR green in vitro
Format: functional

Chain of Solute carrier family 2, facilitated glucose transporter member 1 (Homo sapiens) (P11166 whole entry): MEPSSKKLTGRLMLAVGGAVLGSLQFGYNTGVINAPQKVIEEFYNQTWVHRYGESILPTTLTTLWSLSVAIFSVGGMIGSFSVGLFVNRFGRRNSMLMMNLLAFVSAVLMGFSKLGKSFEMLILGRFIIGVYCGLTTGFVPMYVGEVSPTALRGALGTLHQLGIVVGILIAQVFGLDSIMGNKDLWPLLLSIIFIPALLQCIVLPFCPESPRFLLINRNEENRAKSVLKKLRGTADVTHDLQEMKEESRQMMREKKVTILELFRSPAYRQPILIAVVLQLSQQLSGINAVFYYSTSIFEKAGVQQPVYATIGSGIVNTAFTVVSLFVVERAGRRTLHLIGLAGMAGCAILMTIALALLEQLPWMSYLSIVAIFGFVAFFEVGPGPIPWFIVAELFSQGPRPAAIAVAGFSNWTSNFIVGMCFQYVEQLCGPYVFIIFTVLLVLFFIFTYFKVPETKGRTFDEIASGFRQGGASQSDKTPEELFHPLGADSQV

Compound | inhibition
CN(CC1CCC(NC(=O)/C=C/c2ccc(Cl)c(Cl)c2)CC1)C1CCC(c2c[nH]c3ccccc23)CC1 (stereo not given) | -0.25%
COC(=O)c1c(C#N)c(OC)cc(O)c1CSC[C@@H](CN1CCCCC1)Nc1nc(-c2ccc([N+](=O)[O-])cc2)cs1 | -0.16%
CNC(=O)CSc1nnc(-c2ccc(C)cc2)c(-c2ccc(C)cc2)n1 | 2.46%
O=C(NCc1cccc2ccccc12)C(c1cc2ccccc2o1)N1CCN(C(c2ccccc2)c2ccccc2)CC1 (stereo not given) | 3.87%
CN1CCCC(CN2CCN(Cc3cccc(-c4csc(-c5nc6ccccc6[nH]5)c4)c3)CC2)C1 (stereo not given) | 3.41%
O=C(N[C@@H](Cc1ccccc1)C(=O)NC1CCCCCC1)c1ccc(O)c(-c2cccc(C(F)(F)F)c2)c1 | 5.83%
CC(C)(C)C(=O)Oc1ccc(CC2NCCc3cc(OC(=O)C(C)(C)C)c(OC(=O)C(C)(C)C)cc32)cc1OC(=O)C(C)(C)C (stereo not given) | 8.66%
CCCCNCc1ccc(-c2nc(CN(Cc3ccc(Cl)c(Cl)c3)S(=O)(=O)c3ccc(NC(C)=O)cc3)cs2)cc1 | 2.51%
N=C1C=C(N)C(=O)c2ccccc21 | 89%
CS(=O)(=O)CCNCc1nc(-c2ccc3ncnc(Nc4ccc(OCc5cccc(F)c5)c(Cl)c4)c3c2)cs1 | 3.7%
Cc1[nH]c(C)c(-c2ccc(-c3ccc(OCC(F)(F)F)cc3)nc2)c(=O)c1Cl | 5.76%
Cc1cc(CNCC2CCC(CNCCCc3ccccc3)CC2)ccc1O (stereo not given) | 9.97%
CN(C)c1ccc(/C=C2\S/C(=N\c3ccccc3)N(c3ccccc3)C2=O)cc1[N+](=O)[O-] | 2.12%
CC(=O)N(C)c1cccc(C(=O)Nc2ccc(-c3cccc(-c4nc5cc(C(F)(F)F)ccc5[nH]4)c3)cc2)c1 | 11.5%
O=C(NCCCCCN1CCC(c2c[nH]c3ccccc23)CC1)c1ccc(Cl)c(Cl)c1 | 2.42%
COc1ccc2nccc([C@H](O)CN3CCC(NCc4ccc5c(c4C)OCCO5)CC3)c2n1 | 41%
CCC1N=C(N)N=C(N)N1OCCCOc1c(Cl)cc(Cl)cc1Cl (stereo not given) | 3.53%
CN1CCN=C1c1ccc(NC(=O)Nc2ccc(C3=NCCN3C)cc2)cc1 | 13%
COc1cc2c(cc1NC(=O)CN1CCN(C(=O)c3ccco3)CC1)oc1ccccc12 | 4.29%
COc1ccc(C=NN=c2cc(C)[nH]c3c(C)cccc23)c2ccccc12 | 1.53%

Compound | inhibition
O=C(c1ccc(F)cc1)N1CCOC(CCN2CCC(c3ccccc3)CC2)(c2ccc(Cl)c(Cl)c2)C1 (stereo not given) | 0.53%
CCCCCCOc1ccc(/C(N)=N\Cc2ccccc2)c2c1CCCC2 | 2.62%
COc1ccc2c(c1)[nH]c1c(/C=C/c3ccc([N+](=O)[O-])cc3)nccc12 | 3.75%
CC(C)c1ccc(NC(=O)c2cccc(CN3CCCN(CC4CCCCC4)CC3)c2)cc1 | 11.7%
COc1cccc2cc(C(=O)N[C@@H](CC(C)C)C(=O)N[C@H](/C=N/N3C(=O)CN(Cc4ccccc4)C3=O)CCc3ccccc3)oc12 | 7.07%
Cc1nc(N)nc(N)c1-c1ccc(Br)c(Br)c1 | 4.47%
N=C(N)Nc1nc(-c2cccc(NC(=O)NCc3ccc(OC(F)(F)F)cc3)c2)cs1 | 1.51%
O=[N+]([O-])c1ccc(N2CCCN(C(=S)Nc3ccc(F)cc3Br)CC2)nc1 | 1.6%
COc1ccccc1OCCN(CC(O)COc1cccc2[nH]c3ccccc3c12)CC(O)COc1cccc2[nH]c3ccccc3c12 (stereo not given) | 3.01%
O=c1c(Br)ccccc1Br | 1.2%
CNC(=N)c1ccc(NC(=O)c2ccc(C(=O)Nc3ccc(C(=N)NC)cc3)cc2)cc1 | 1.44%
CC(C)c1sc(N2CCN(C)CC2)nc1C(=O)NCCc1cccc(Cl)c1 | 6.7%
Cc1cccc(Nc2nc(N)c3ccccc3n2)c1 | 20.9%
COc1ccc(-c2cc3ncn(CC(=O)N4CCN(c5cccc(OC)c5)CC4)c(=O)c3s2)cc1 | 2.19%
Cc1[nH]c(C)c(-c2ccc(CCc3ccc(F)cc3F)cc2)c(=O)c1Cl | 0.89%
CCn1c(-c2nonc2N)nc2c(-c3ccccc3)ncc(OCCCCNCCc3ncc[nH]3)c21 | -0.2%
CN1CCC(N2CCN(Cc3ccc(-c4ccc(-c5nc6ccccc6[nH]5)s4)cc3)CC2)CC1 | 8.42%
CC(C)(C)c1ccc(CN2CCC(CNC(=O)c3cc(-c4ccccc4C(F)(F)F)cs3)C2)cc1 (stereo not given) | 1.63%
CNC(=O)c1ccccc1Nc1nc(Nc2cccnc2)ncc1C | -2.88%
FC(F)(F)c1cccc(C=NNc2nc3ccccc3[nH]2)c1 | 10.7%

Molecular target: Hexose transporter 1 (Plasmodium falciparum) (UniProt O97467)
Assay: ST_JUDE_LEISH: Cytotoxicity at 2uM final concentration against transgenic Leishmania Mexicana promastigotes LmPfHT that are glucose transport deficient and complemented with the Plasmodium falciparum hexose transporter. Activity is measured by DNA content using SYBR green in vitro
Format: functional

Compound | inhibition
CN(CC1CCC(NC(=O)/C=C/c2ccc(Cl)c(Cl)c2)CC1)C1CCC(c2c[nH]c3ccccc23)CC1 (stereo not given) | 0.8%
COC(=O)c1c(C#N)c(OC)cc(O)c1CSC[C@@H](CN1CCCCC1)Nc1nc(-c2ccc([N+](=O)[O-])cc2)cs1 | -0.29%
CNC(=O)CSc1nnc(-c2ccc(C)cc2)c(-c2ccc(C)cc2)n1 | 2.74%
O=C(NCc1cccc2ccccc12)C(c1cc2ccccc2o1)N1CCN(C(c2ccccc2)c2ccccc2)CC1 (stereo not given) | 1.42%
CN1CCCC(CN2CCN(Cc3cccc(-c4csc(-c5nc6ccccc6[nH]5)c4)c3)CC2)C1 (stereo not given) | 1.68%
O=C(N[C@@H](Cc1ccccc1)C(=O)NC1CCCCCC1)c1ccc(O)c(-c2cccc(C(F)(F)F)c2)c1 | 4.69%
CC(C)(C)C(=O)Oc1ccc(CC2NCCc3cc(OC(=O)C(C)(C)C)c(OC(=O)C(C)(C)C)cc32)cc1OC(=O)C(C)(C)C (stereo not given) | 9.32%
CCCCNCc1ccc(-c2nc(CN(Cc3ccc(Cl)c(Cl)c3)S(=O)(=O)c3ccc(NC(C)=O)cc3)cs2)cc1 | 0.43%
N=C1C=C(N)C(=O)c2ccccc21 | 100%
CS(=O)(=O)CCNCc1nc(-c2ccc3ncnc(Nc4ccc(OCc5cccc(F)c5)c(Cl)c4)c3c2)cs1 | 2.03%
Cc1[nH]c(C)c(-c2ccc(-c3ccc(OCC(F)(F)F)cc3)nc2)c(=O)c1Cl | 4.89%
Cc1cc(CNCC2CCC(CNCCCc3ccccc3)CC2)ccc1O (stereo not given) | 8.79%
CN(C)c1ccc(/C=C2\S/C(=N\c3ccccc3)N(c3ccccc3)C2=O)cc1[N+](=O)[O-] | 1.07%
CC(=O)N(C)c1cccc(C(=O)Nc2ccc(-c3cccc(-c4nc5cc(C(F)(F)F)ccc5[nH]4)c3)cc2)c1 | 10.1%
O=C(NCCCCCN1CCC(c2c[nH]c3ccccc23)CC1)c1ccc(Cl)c(Cl)c1 | 4.92%
COc1ccc2nccc([C@H](O)CN3CCC(NCc4ccc5c(c4C)OCCO5)CC3)c2n1 | 59.7%
CCC1N=C(N)N=C(N)N1OCCCOc1c(Cl)cc(Cl)cc1Cl (stereo not given) | 2.05%
CN1CCN=C1c1ccc(NC(=O)Nc2ccc(C3=NCCN3C)cc2)cc1 | 7.37%
COc1cc2c(cc1NC(=O)CN1CCN(C(=O)c3ccco3)CC1)oc1ccccc12 | 2.47%
COc1ccc(C=NN=c2cc(C)[nH]c3c(C)cccc23)c2ccccc12 | 1.31%

Compound | inhibition
O=C(c1ccc(F)cc1)N1CCOC(CCN2CCC(c3ccccc3)CC2)(c2ccc(Cl)c(Cl)c2)C1 (stereo not given) | 1.42%
CCCCCCOc1ccc(/C(N)=N\Cc2ccccc2)c2c1CCCC2 | 3.36%
COc1ccc2c(c1)[nH]c1c(/C=C/c3ccc([N+](=O)[O-])cc3)nccc12 | 4.42%
CC(C)c1ccc(NC(=O)c2cccc(CN3CCCN(CC4CCCCC4)CC3)c2)cc1 | 7.21%
COc1cccc2cc(C(=O)N[C@@H](CC(C)C)C(=O)N[C@H](/C=N/N3C(=O)CN(Cc4ccccc4)C3=O)CCc3ccccc3)oc12 | 8.34%
Cc1nc(N)nc(N)c1-c1ccc(Br)c(Br)c1 | 4.38%
N=C(N)Nc1nc(-c2cccc(NC(=O)NCc3ccc(OC(F)(F)F)cc3)c2)cs1 | 0.95%
O=[N+]([O-])c1ccc(N2CCCN(C(=S)Nc3ccc(F)cc3Br)CC2)nc1 | -0.77%
COc1ccccc1OCCN(CC(O)COc1cccc2[nH]c3ccccc3c12)CC(O)COc1cccc2[nH]c3ccccc3c12 (stereo not given) | 2.43%
O=c1c(Br)ccccc1Br | 3.16%
CNC(=N)c1ccc(NC(=O)c2ccc(C(=O)Nc3ccc(C(=N)NC)cc3)cc2)cc1 | 2.97%
CC(C)c1sc(N2CCN(C)CC2)nc1C(=O)NCCc1cccc(Cl)c1 | 3.42%
Cc1cccc(Nc2nc(N)c3ccccc3n2)c1 | 16.5%
COc1ccc(-c2cc3ncn(CC(=O)N4CCN(c5cccc(OC)c5)CC4)c(=O)c3s2)cc1 | 3.48%
Cc1[nH]c(C)c(-c2ccc(CCc3ccc(F)cc3F)cc2)c(=O)c1Cl | 1.94%
CCn1c(-c2nonc2N)nc2c(-c3ccccc3)ncc(OCCCCNCCc3ncc[nH]3)c21 | -0.76%
CN1CCC(N2CCN(Cc3ccc(-c4ccc(-c5nc6ccccc6[nH]5)s4)cc3)CC2)CC1 | 8.75%
CC(C)(C)c1ccc(CN2CCC(CNC(=O)c3cc(-c4ccccc4C(F)(F)F)cs3)C2)cc1 (stereo not given) | 3.76%
CNC(=O)c1ccccc1Nc1nc(Nc2cccnc2)ncc1C | -0.32%
FC(F)(F)c1cccc(C=NNc2nc3ccccc3[nH]2)c1 | 8.25%
